Calls of active or inactive are those of the source. A call without a number means that no potency is given here. Unless noted, calls come from the whole dose curve; as a rule, active = well fitted curve in the direction sought with a large enough effect in the repeat runs; inconclusive = weak or mixed curves; inactive = no such curve, though single readings can be large; an effect the other way counts as inactive or inconclusive.
Key:
[1] = qHTS assay for identifying genotoxic compounds that show differential cytotoxicity against isogenic chicken DT40 cell lines with known DNA damage response pathways - wild type cell line (AID 743012); note: nearly all actives have a fitted effect of over 60% in size; note: potency is the fitted concentration of half-maximal effect
Summary of the method: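 Viability of DNA repair-proficient chicken DT40 cells was assessed by CellTiter-Glo luminescence following 40 h compound exposure at 37 C/5% CO2.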

[2] = qHTS assay for identifying genotoxic compounds that show differential cytotoxicity against isogenic chicken DT40 cell lines with known DNA damage response pathways - Rev3 mutant cell line (AID 743014); note: nearly all actives have a fitted effect of over 55% in size; note: potency is the fitted concentration of half-maximal effect
[3] = qHTS assay for identifying genotoxic compounds that show differential cytotoxicity against isogenic chicken DT40 cell lines with known DNA damage response pathways - Rad54/Ku70 mutant cell line (AID 743015); note: nearly all actives have a fitted effect of over 60% in size; note: potency is the fitted concentration of half-maximal effect
[4] = qHTS assay to identify small molecule antagonists of the thyroid receptor (TR) signaling pathway - cell viability counter screen (AID 743064); note: nearly all actives have a fitted effect of over 50% in size; note: potency is the fitted concentration of half-maximal effect
Summary of the method: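 GH3.TRE-Luc cells, 4 h pre-plating; cpd + T3 1 nM final; 37 °C 23.5 h; CellTiter-Fluor 30 min; fluorescence read.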

[5] = qHTS assay to identify small molecule antagonists of the thyroid receptor (TR) signaling pathway (AID 743065); note: nearly all actives have a fitted effect of over 55% in size; note: potency is the fitted concentration of half-maximal effect
Summary of the method: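 GH3.TRE-Luc rat pituitary cells (two TREs driving luciferase) were dosed with compound, then stimulated with 1 nM T3 (final) for 23.5 h at 37 C. ONE-Glo luminescence was the read-out, with CellTiter-Fluor fluorescence as the cytotoxicity counter-screen.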

[6] = test system: thyroid hormone receptor (rat, GH3 cells); test: qHTS assay to identify small molecule agonists of the thyroid receptor (TR) signaling pathway (AID 743066; calls by dose curve; note: potency is the fitted concentration of half-maximal effect)
[7] = target: Estrogen receptor (Homo sapiens) (UniProt P03372); test: qHTS assay to identify small molecule agonists of the estrogen receptor alpha (ER-alpha) signaling pathway (AID 743075; calls by dose curve; note: potency is the fitted concentration of half-maximal effect)
[8] = target: Estrogen receptor (Homo sapiens) (UniProt P03372); test: qHTS assay to identify small molecule agonists of the estrogen receptor alpha (ER-alpha) signaling pathway using the BG1 cell line (AID 743079); note: nearly all actives have a fitted effect of over 20% in size; note: potency is the fitted concentration of half-maximal effect
[9] = qHTS assay to identify small molecule antagonists of the estrogen receptor alpha (ER-alpha) signaling pathway using the BG1 cell line - cell viability counter screen (AID 743081);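 note: compound given together with 17beta-estradiol as the ER stimulus; series mostly up to about 70 µM; nearly all actives have a fitted effect of over 45% in size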
Aromatase (Homo sapiens) = Aromatase (Homo sapiens) (UniProt P11511); test: qHTS assay to identify aromatase inhibitors (AID 743083); note: nearly all actives have a fitted effect of over 55% in size; note: potency is the fitted concentration of half-maximal effect
[10] = qHTS assay to identify small molecule antagonists of the glucocorticoid receptor (GR) signaling pathway - cell viability counter screen (AID 720693); note: nearly all actives have a fitted effect of over 55% in size
[11] = qHTS assay to identify small molecule antagonists of the androgen receptor (AR) signaling pathway - cell viability counter screen (AID 743033; note: nearly all actives have a fitted effect of over 45% in size; note: potency is the fitted concentration of half-maximal effect)
[12] = qHTS assay to identify small molecule antagonists of the androgen receptor (AR) signaling pathway using the MDA cell line - cell viability counter screen (AID 743041; note: nearly all actives have a fitted effect of over 45% in size)
Summary of the method: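 Compound exposure lasted 16 h at 37C in MDA-kb2 AR-luc cells stimulated with R1881. Protease-based CellTiter-Fluor reagent was applied for the final 30 min and fluorescence measured.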

[13] = qHTS assay to identify small molecule antagonists of the estrogen receptor alpha (ER-alpha) signaling pathway - cell viability counter screen (AID 743074; calls by dose curve; note: nearly all actives have a fitted effect of over 45% in size)
[14] = target: Estrogen receptor (Homo sapiens) (UniProt P03372); test: qHTS assay to identify small molecule antagonists of the estrogen receptor alpha (ER-alpha) signaling pathway (AID 743069; active = well fitted curve in the direction sought with a large enough effect in the signal ratio in the repeat runs, not every such curve was filed as active; inconclusive = weak or mixed curves, or effect the other way; inactive = no such curve, though single readings can be large or run the other way; the % refers to the signal ratio; note: potency is the fitted concentration of half-maximal effect)
Summary of the method: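 In this cell-based reporter format, GripTite HEK293 cells harbouring ER-alpha-UAS-bla were grown overnight with 2% charcoal-stripped FBS, dosed with DMSO-dissolved compounds, then challenged with 17beta-estradiol. After 18 hr at 37C, beta-lactamase activity was detected by FRET fluorescence.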

[15] = qHTS assay to identify small molecule antagonists of the estrogen receptor alpha (ER-alpha) signaling pathway using the BG1 cell line (AID 743080; calls by dose curve;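 note: BG1 cells stimulated with 17beta-estradiol alongside compound; nearly all actives have a fitted effect of over 25% in size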; note: potency is the fitted concentration of half-maximal effect)
Summary of the method: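 Readout is ONE-Glo luminescence, taken 30 min at room temperature after reagent addition, preceded by a CellTiter-Fluor viability read; BG1-Luc-4E2 cells had received compound and 17beta-estradiol for 21.5 h at 37 C.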

[16] = target: Androgen receptor (Homo sapiens) (UniProt P10275); test: qHTS assay to identify small molecule antagonists of the androgen receptor (AR) signaling pathway (AID 743035; active = well fitted inhibition curve with a large enough effect in the signal ratio in the repeat runs, not every such curve was filed as active; inconclusive = weak or mixed curves, or effect the other way; inactive = no such curve, though single readings can be large or run the other way; the % refers to the signal ratio; note: potency is the fitted concentration of half-maximal effect)
Summary of the method: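 Reporter HEK293 cells were exposed to compounds and R1881 overnight (16 h, 37C); beta-lactamase activity was then quantified by FRET fluorescence.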

[17] = target: Androgen receptor (Homo sapiens) (UniProt P10275); test: qHTS assay to identify small molecule agonists of the androgen receptor (AR) signaling pathway (AID 743036; active = well fitted activation curve with a large enough effect in the signal ratio in the repeat runs, with a control signal flat, not every such curve was filed as active; inconclusive = weak or mixed curves, or effect the other way; inactive = no such curve, though single readings can be large or run the other way; the % refers to the signal ratio)
Summary of the method: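 AR-bla HEK293 cells, 2,000/well; 4 h preincubation 37C/5% CO2; compound (DMSO) 16 h at 37C; LiveBLAzer B/G FRET substrate 2 h RT; fluorescence intensity read-out.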

[18] = target: Androgen receptor (Homo sapiens) (UniProt P10275); test: qHTS assay to identify small molecule antagonists of the androgen receptor (AR) signaling pathway using the MDA cell line (AID 743042; note: nearly all actives have a fitted effect of over 55% in size)
Summary of the method: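 MDA-kb2 breast carcinoma cells carrying MMTV-luciferase (AR/GR responsive) were co-treated with compounds and the agonist R1881 for 16 h at 37C. Inhibition read as ONE-Glo luminescence; CellTiter-Fluor fluorescence measured in parallel for cytotoxicity.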

Chain of Estrogen receptor (Homo sapiens) (P03372 whole entry, looked up): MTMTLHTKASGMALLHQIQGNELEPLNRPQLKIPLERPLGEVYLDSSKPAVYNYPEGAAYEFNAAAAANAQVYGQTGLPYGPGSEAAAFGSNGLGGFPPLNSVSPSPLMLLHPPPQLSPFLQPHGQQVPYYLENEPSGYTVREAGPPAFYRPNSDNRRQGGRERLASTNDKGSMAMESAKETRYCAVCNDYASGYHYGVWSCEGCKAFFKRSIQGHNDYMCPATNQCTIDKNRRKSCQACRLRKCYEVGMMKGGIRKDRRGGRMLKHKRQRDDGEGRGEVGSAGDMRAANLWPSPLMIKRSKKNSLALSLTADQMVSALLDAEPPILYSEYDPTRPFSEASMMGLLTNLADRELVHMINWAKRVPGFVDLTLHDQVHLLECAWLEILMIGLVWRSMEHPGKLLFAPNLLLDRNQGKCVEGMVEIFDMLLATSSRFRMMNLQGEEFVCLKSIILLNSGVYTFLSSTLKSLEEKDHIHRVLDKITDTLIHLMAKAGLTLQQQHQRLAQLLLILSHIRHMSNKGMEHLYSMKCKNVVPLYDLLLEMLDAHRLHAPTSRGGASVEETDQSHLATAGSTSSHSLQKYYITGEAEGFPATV
Chain of Androgen receptor (Homo sapiens) (P10275 whole entry, looked up): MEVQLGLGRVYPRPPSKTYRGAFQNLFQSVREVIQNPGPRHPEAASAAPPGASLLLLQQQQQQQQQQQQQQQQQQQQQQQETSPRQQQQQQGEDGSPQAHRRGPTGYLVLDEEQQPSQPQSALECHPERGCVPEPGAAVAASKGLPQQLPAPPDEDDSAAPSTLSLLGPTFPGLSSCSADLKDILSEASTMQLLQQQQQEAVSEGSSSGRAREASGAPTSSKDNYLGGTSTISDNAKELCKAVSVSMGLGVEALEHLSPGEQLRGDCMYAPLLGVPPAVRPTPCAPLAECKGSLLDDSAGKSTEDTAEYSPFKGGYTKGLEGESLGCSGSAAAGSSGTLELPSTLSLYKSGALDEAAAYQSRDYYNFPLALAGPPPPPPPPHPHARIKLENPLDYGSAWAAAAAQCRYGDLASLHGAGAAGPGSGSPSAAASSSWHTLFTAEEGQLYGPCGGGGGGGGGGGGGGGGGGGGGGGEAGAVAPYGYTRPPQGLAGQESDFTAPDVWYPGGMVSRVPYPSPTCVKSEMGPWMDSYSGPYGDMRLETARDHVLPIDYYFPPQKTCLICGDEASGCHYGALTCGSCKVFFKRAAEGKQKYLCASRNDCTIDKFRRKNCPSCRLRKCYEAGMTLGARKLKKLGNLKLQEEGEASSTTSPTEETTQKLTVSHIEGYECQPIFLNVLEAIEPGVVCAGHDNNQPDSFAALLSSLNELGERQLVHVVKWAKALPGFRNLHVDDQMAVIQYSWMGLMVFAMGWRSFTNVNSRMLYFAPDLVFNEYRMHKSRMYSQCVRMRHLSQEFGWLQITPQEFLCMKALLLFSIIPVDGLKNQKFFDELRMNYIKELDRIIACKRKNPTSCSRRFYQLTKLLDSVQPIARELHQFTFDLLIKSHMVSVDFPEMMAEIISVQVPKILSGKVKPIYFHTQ
Chain of Aromatase (Homo sapiens) (P11511 whole entry, looked up): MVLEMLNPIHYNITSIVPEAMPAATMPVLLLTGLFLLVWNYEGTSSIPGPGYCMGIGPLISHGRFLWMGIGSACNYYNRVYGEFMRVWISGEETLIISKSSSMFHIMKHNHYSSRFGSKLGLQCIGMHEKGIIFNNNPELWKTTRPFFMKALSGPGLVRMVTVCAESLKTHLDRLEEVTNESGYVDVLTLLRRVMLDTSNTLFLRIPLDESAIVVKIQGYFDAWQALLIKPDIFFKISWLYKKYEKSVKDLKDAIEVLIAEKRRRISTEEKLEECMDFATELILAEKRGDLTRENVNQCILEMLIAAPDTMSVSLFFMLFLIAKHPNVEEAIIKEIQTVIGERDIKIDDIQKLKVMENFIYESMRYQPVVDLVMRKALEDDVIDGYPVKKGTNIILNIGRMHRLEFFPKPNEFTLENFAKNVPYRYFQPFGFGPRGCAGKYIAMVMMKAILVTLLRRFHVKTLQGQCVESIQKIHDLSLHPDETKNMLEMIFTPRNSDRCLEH

| Structure (SMILES) | Potency [1] | Potency [2] | Potency [3] | Potency [4] | Potency [5] | Potency [6] | Potency [7] | Potency [8] | Potency [9] | Potency (Aromatase (Homo sapiens)) | Potency [10] | Potency [11] | Potency [12] | outcome [13] | Potency [14] | Potency [15] | Potency [16] | outcome [17] | Potency [18] |
| --- | --- | --- | --- | --- | --- | --- | --- | --- | --- | --- | --- | --- | --- | --- | --- | --- | --- | --- | --- |
| CN1CCC(=C2c3ccccc3C=Cc3ccccc32)CC1 | 7.5 µM (active) | 10.6 µM (active) | 13.3 µM (active) | 15 µM (active) | 16.8 µM (active) | inactive | inactive | inactive | inactive | inactive |  |  |  |  |  |  |  |  |  |
| O=C(O)c1cccc(N(Cc2cccnc2)c2ccc(OC(F)F)c(OC(F)F)c2)c1 |  |  |  | inactive | inactive | inactive |  |  | inactive |  | inactive | inactive | inactive | inactive |  |  |  |  |  |
| CC[C@@H]1C[C@H](N(Cc2cc(C(F)(F)F)cc(C(F)(F)F)c2)C(C)=O)c2cc(C(F)(F)F)ccc2N1C(=O)OC(C)C |  |  |  |  | inactive | inactive | inactive | inactive |  |  | inactive | inactive | inactive | inactive | inactive | inactive |  |  |  |
| Cc1cc(NC(=O)C(=O)O)cc(C)c1Oc1ccc(O)c2c1CCC2 |  |  |  | inactive | inactive | 0.0017 µM (active) | inactive | 38.6 µM (active) | inactive | inactive | inactive | inactive | inactive |  | inactive | inactive | inactive | inactive | inactive |
| C=CC[N+]1([C@H]2C[C@H]3[C@@H]4CC[C@H]5C[C@H](OC(C)=O)[C@@H](N6CCCCC6)C[C@]5(C)[C@H]4CC[C@]3(C)[C@H]2OC(=O)CC)CCCCC1 |  |  |  | inactive | inactive | inactive | inactive | inactive | inactive | inactive | inactive | inactive | inactive | inactive | inactive | inactive |  |  |  |
| Cc1nc2ccccc2n1Cc1ccc(Cl)cc1 | 2.11 µM (active) | 5.31 µM (active) | 4.22 µM (active) | inactive | 6.68 µM (active) | inactive | inactive |  |  | inactive |  |  |  |  | inactive | 2.37 µM (active) |  |  |  |
| O=C(CCN1CCN2CCCC2C1)N1c2ccccc2Sc2ccc(Cl)cc21 (configuration not stated) | 10.6 µM (active) | 11.9 µM (active) | 23.7 µM (active) | 21.1 µM (active) | 18.8 µM (active) |  | inactive | inactive |  | inactive |  |  | inactive | inactive | inactive | inactive |  | inactive | inactive |
| CC(C)NCC(O)c1cc(O)cc(O)c1 (configuration not stated) | inactive | inactive | inactive |  |  |  |  |  | inactive | inactive |  | inactive | inactive | inactive |  | inactive |  |  |  |
| C=C(C)C(=O)OC(C)C | inactive | inactive | inactive | inactive | inactive | inactive | inactive | inactive | inactive | inactive |  | inactive | inactive | inactive | inactive | inactive | inactive | inactive | inactive |
| C=C(C)C(=O)OCCOc1ccccc1 |  |  |  | inactive | inactive | inactive | inactive | 43.3 µM (active) | inactive |  | inactive | inactive | inactive | inactive |  | inactive |  | inactive | inactive |
| CCOC(=O)C1=C(C)NC(C)=C(C(=O)OC)C1c1cccc([N+](=O)[O-])c1 (configuration not stated) |  |  | 26.6 µM (active) | inactive | inactive | inactive | inactive |  | inactive | inactive | inactive | inactive | inactive | inactive | inactive | inactive |  |  |  |
| CCCCCCCCCO |  |  |  | inactive | inactive | inactive | inactive | inactive | inactive | inactive | inactive |  |  | inactive | inactive | inactive |  |  |  |
| CC(C)(C)c1cc(O)c(C(C)(C)C)cc1O | 12.2 µM (active) | 13.7 µM (active) | 13.7 µM (active) | 48.6 µM (active) |  |  | inactive |  | inactive | 21.7 µM (active) |  |  | inactive | inactive | 43.6 µM [inconclusive] (active) |  | 43.6 µM (active) | inactive |  |
| C=CC(=O)OCC(C)OCC(C)OCC(C)OC(=O)C=C (configuration not stated) | 15.4 µM (active) | 19.3 µM (active) | 17.2 µM (active) | 38.6 µM (active) | 24.3 µM (active) |  | 61.7 µM [activator] (active) |  | inactive | 43.3 µM (active) |  | 54.9 µM (active) | inactive | inactive |  |  |  |  |  |
| CCCCCOC(=O)c1ccc(O)cc1 |  |  |  | inactive |  | inactive | 55.6 µM [inconclusive] (active) | 17.4 µM (active) | inactive |  | inactive | inactive | inactive | inactive | 62.4 µM [inconclusive] (active) |  |  |  |  |
| NCc1ccccc1 | inactive | inactive | inactive | inactive | inactive | inactive |  |  | inactive |  |  | inactive | inactive | inactive |  |  |  |  |  |
| CC(C)(C)C(=O)OCOP(=O)(COCCn1cnc2c(N)ncnc21)OCOC(=O)C(C)(C)C |  |  |  | inactive |  | inactive |  |  | inactive | inactive | inactive | inactive | inactive | inactive |  |  |  |  |  |
| CCOc1ccc(NC(=O)CC(C)=O)cc1 |  |  |  | inactive |  |  |  |  | inactive | inactive | inactive | inactive | inactive | inactive |  |  |  |  |  |

From PubChem BioAssay (Tox21)
